# Results published in PubChem BioAssay AID1346428 (National Center for Advancing Translational Sciences (NCATS), 2018).
# The whole screen tested about 48,000 compounds, of which about 1,200 (2.5%) were called active. About 2% were inconclusive and are not listed. This excerpt belongs to a sample that is enriched for actives. Unmarked numbers belong to inactive results.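 Rule for the calls: active = activation of at least 60% and not above a set upper limit (about 1 call in 100 departs from these limits); inconclusive = activation of 40% to 60%, or above that upper limit; inactive = activation under 40%.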
# Target: Probable G-protein coupled receptor 32 (Homo sapiens) (UniProt O75388)
# Experiment: qHTS for Agonists of Human Resolvin D1 Receptor DRV1
# Conditions: CHO-K1 GPR32 beta-arrestin PathHunter luminescence, 90 min; at 76.9 µM; active compounds read high; zero percent set by DMSO-only wells
# Excerpt: Endogenous resolution of inflammation is known to be transduced through various GPCRs and their natural mediators of lipid nature. Resolvin D1 (RvD1) is one of the active players in resolution of acute inflammation through regulation of anti-inflammatory pathways; it is known to enhance phagocytosis of human macrophages, limits neutrophils infiltration, etc. […] The search for GPR32-activating small molecules with anti-inflammatory effects similar to its natural omega-3 derivative ligand in order to use them as research tools for further studies of inflammation and its resolution was the goal of this screening project. For primary screening assay, we used CHO-K1 GPR32 beta-arrestin cell line (DiscoveRx, #93-0321C2A) and the PathHunter(R) beta-Arrestin Assay (DiscoveRx) which measures recruitment of beta-arrestin to the GPR32 and generates chemiluminescent signal. These engineered cells stably transfected with GPR32 co-express GPR32-fused small 42-amino acid fragment of beta-Gal called ProLinktrade mark, and […] -tagged beta-Arrestin fusion protein. When GPR32 is activated by a ligand, it stimulates binding of beta -Arrestin to ProLink-tagged GPR32, and two parts of beta-Gal complement forming a functional enzyme. Upon substrate (PathHunter(R) Detection reagent) addition, beta-Gal hydrolyzes it and generates a chemiluminescent signal.
# The cells were thawed and plated in thawing media containing F-12 HAM (Invitrogen, #11765-054), 10% FBS (Invitrogen, #10082), 1x Glutamine, and 1x Pen/Strep onto the 175-mm flask for 24 hours. Then, thawing media was replaced with Growth media which contains 800microg/mL Geneticin (Invitrogen, #10131) and 300microg/mL Hygromycin B (Invitrogen, #10687) in addition to described above. For the assay, the cells were harvested at ~80% confluent stage with Cell Dissociation buffer (Gibco, #13151), and seeded at 2,500 cells/ 3microL/well in assay media (PathHunter(R) Cell Plating Reagent, DiscoverX, #93-0563R1B) using MultiDrop Combi dispenser (Thermo Scientific, Logan, UT) onto white solid bottom tissue culture-treated 1536-well plates (Greiner # 789173-F) and allowed to attach overnight at 37 degrees C, 95% humidity, 5% CO2, . Next, 23nL/well of compound solutions in DMSO were added with a Pin Tool (Kalypsis, San Diego, CA) to the assay plates. As the basal control (EC0), 23 nL/well of DMSO was used on each plate. The cells were incubated in the presence of compounds or DMSO for 90 minutes at 37 degrees C, 5% CO2. Subsequently, 1.5microL/well of PathHunter(R) Detection Reagent prepared per the manufacturer's instructions was added to the assay plates with BioRAPTR FRDtrade mark dispenser (Beckman Coulter, San Francisco, CA) and incubated for 1 hour at ambient temperature prior to the measurement of the luminescent signal on ViewLux(R) uHTS Microplate Imager (Perkin Elmer, Waltham, MA).
# Probable G-protein coupled receptor 32 (Homo sapiens), sequence (O75388 whole entry, looked up): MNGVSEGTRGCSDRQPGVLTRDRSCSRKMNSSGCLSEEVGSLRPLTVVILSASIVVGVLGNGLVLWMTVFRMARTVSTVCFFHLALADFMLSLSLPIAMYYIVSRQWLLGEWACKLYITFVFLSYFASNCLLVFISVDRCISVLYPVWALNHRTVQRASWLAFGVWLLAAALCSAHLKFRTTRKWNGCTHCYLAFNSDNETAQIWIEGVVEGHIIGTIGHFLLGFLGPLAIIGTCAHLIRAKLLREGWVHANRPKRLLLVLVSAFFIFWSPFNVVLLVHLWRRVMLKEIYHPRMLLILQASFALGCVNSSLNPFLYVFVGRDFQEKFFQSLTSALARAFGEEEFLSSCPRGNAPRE
row,SMILES,activation
1,CC1=C(C(=O)O)N2C(=O)[C@@H](N)[C@H]2SC1,-12.7%
2,C=CCN1CCC23c4c5ccc(O)c4O[C@H]2C(=O)CC[C@@]3(O)C1C5 (stereo not given in full),-10.4%
3,CC[N+]1(CCOC(=O)C(O)(c2ccccc2)c2ccccc2)CCCCC1,-7.19%
4,O=S(=O)(O)C(F)(F)C(F)(F)C(F)(F)C(F)(F)F,94.8% (active)
5,Nc1ccc([N+](=O)[O-])cc1,-34.8%
6,Cc1nnc(NC(=O)c2cccn(Cc3cccc(F)c3)c2=O)s1,23.9%
7,c1ccc2c(c1)[I+]c1ccccc1-2,85.7% (active)
8,CC1N=C(N)OC1c1ccccc1 (stereo not given),-12.2%
9,NCCc1ccc(S(=O)(=O)F)cc1,14.4%
10,CCOC(=O)c1ncn2c1[C@@H]1CCCN1C(=O)c1cc(OC)ccc1-2,-9.3%
